What all share (details): mRNA level, 48 h; actives raise or lower the signal
Read-out in assay [1]: Cytochrome P450 2C19 (Homo sapiens) (UniProt P33261)
Briefly: LTEA_HepaRG_CYP2C19: Life Technologies and Expression Analysis (LTEA) Assay for CYP2C19 using HepaRG (AID 2283482). Put shortly: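 Transcript levels of CYP2C19 were quantified by qRT-PCR after HepaRG cells were treated for 48 hours with test chemicals up to 100 uM (eight half-log concentrations, 0.5% DMSO vehicle). Gain or loss of signal was fitted relative to DMSO.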

Read-out in another assay: CYP2C8 (gene 1558)
As to the kind of experiment: LTEA_HepaRG_CYP2C8: Life Technologies and Expression Analysis (LTEA) Assay for CYP2C8 using HepaRG (AID 2283483). Put shortly: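 HepaRG (human liver line), 48 h chemical exposure, 8-pt half-log series from 100 uM, 0.5% DMSO vehicle. Readout: CYP2C8 transcript by qRT-PCR, housekeeping-normalized. Bidirectional fit vs DMSO baseline.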

Read-out in the next assay: CYP2C9 (gene 1559)
As to the kind of experiment: LTEA_HepaRG_CYP2C9: Life Technologies and Expression Analysis (LTEA) Assay for CYP2C9 using HepaRG (AID 2283484). The procedure, abridged: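 HepaRG, 48 h dosing, 8-pt half-log series, top 100 uM, 0.5% DMSO vehicle. Read-out: CYP2C9 transcript by TaqMan qRT-PCR, housekeeping-normalized (ACTB/GAPDH/POLR2A). Gain or loss fitted vs DMSO baseline.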

Read-out in a further assay: CYP2E1 (gene 1571)
As to the kind of experiment: LTEA_HepaRG_CYP2E1: Life Technologies and Expression Analysis (LTEA) Assay for CYP2E1 using HepaRG (AID 2283485). Put shortly: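 Readout is qRT-PCR of CYP2E1 mRNA, normalized to three housekeeping genes and fitted bidirectionally against 0.5% DMSO. HepaRG cells were dosed 48 h at eight concentrations, highest 100 uM with half-log dilutions.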

Read-out in another assay: CYP4A11 (gene 1579)
As to the kind of experiment: LTEA_HepaRG_CYP4A11: Life Technologies and Expression Analysis (LTEA) Assay for CYP4A11 using HepaRG (AID 2283486). The procedure, abridged:
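HepaRG, 48 h chem exposure, 8 conc (100 uM top, half-log), 0.5% DMSO vehicle; qRT-PCR readout, housekeeping-gene normalized; bidirectional curve fit vs DMSO baseline.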

Read-out in assay [2]: Cytochrome P450 3A4 (Homo sapiens) (UniProt P08684)
As to the kind of experiment: LTEA_HepaRG_CYP3A4: Life Technologies and Expression Analysis (LTEA) Assay for CYP3A4 using HepaRG (AID 2283487). Put shortly: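 Differentiated HepaRG cells, plated 48 h, then dosed 48 h in serum-free induction medium with 0.5% DMSO, 8 half-log concentrations up to 100 uM, duplicate. CYP3A4 mRNA by qRT-PCR, normalized to ACTB/GAPDH/POLR2A; bidirectional fit versus DMSO.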

Read-out in assay [3]: DNA damage-inducible transcript 3 (DDIT3), DDIT3 (gene 1649)
Briefly: LTEA_HepaRG_DDIT3: Life Technologies and Expression Analysis (LTEA) Assay for DNA damage-inducible transcript 3 (DDIT3) using HepaRG (AID 2283488). The procedure, abridged:
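Cells are human HepaRG liver cells treated for 48 h with eight half-log concentrations up to 100 uM in 0.5% DMSO. Transcript levels come from qRT-PCR normalized to three housekeeping genes, with activity fitted in both directions relative to vehicle.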

Read-out in assay [4]: Pro-epidermal growth factor (Homo sapiens) (UniProt P01133)
Briefly: LTEA_HepaRG_EGF: Life Technologies and Expression Analysis (LTEA) Assay for Epidermal growth factor (EGF) using HepaRG (AID 2283489). Put shortly:
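HepaRG, 48 h dosing, 100 uM top, half-log x8, 0.5% DMSO. Readout: TaqMan qRT-PCR (Fluidigm array), housekeeping-normalized. Gain or loss of signal fit vs DMSO.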

Read-out in assay [5]: Early growth response protein 1 (EGR1) transcription factor, EGR1 (gene 1958)
Briefly: LTEA_HepaRG_EGR1: Life Technologies and Expression Analysis (LTEA) Assay for Early growth response protein 1 (EGR1) transcription factor using HepaRG (AID 2283490). The procedure, abridged:
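HepaRG, 48 h exposure, 8-pt half-log series from 100 uM, 0.5% DMSO vehicle; EGR1 transcript by TaqMan qRT-PCR (Fluidigm array), housekeeping-normalized; bidirectional fit relative to DMSO baseline.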

Read-out in assay [6]: Cytochrome P450 3A7 (Homo sapiens) (UniProt P24462)
Briefly: LTEA_HepaRG_CYP3A7: Life Technologies and Expression Analysis (LTEA) Assay for CYP3A7 using HepaRG (AID 2283492). The procedure, abridged:
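Human HepaRG liver cells, 48 h post-plating, switched to serum-free induction medium and exposed in duplicate for 48 h. Dosing: 100 uM top, half-log dilutions, 8 points, 0.5% DMSO vehicle. Read-out: CYP3A7 mRNA, gain or loss fitted against DMSO baseline.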

Read-out in a further assay: CYP3A5 (gene 1577)
As to the kind of experiment: LTEA_HepaRG_CYP3A5: Life Technologies and Expression Analysis (LTEA) Assay for CYP3A5 using HepaRG (AID 2283493). Put shortly: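 Human HepaRG hepatic cells receive 48 h chemical treatment at eight concentrations (half-log steps from 100 uM) in 0.5% DMSO. Expression of CYP3A5 is quantified by Fluidigm qRT-PCR and normalized to three reference genes.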

Read-out in assay [7]: Fatty Acid-Binding Protein 1 (FABP1), FABP1 (gene 2168)
As to the kind of experiment: LTEA_HepaRG_FABP1: Life Technologies and Expression Analysis (LTEA) Assay for Fatty Acid-Binding Protein 1 (FABP1) using HepaRG (AID 2283494). Put shortly:
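qRT-PCR readout of FABP1 transcript (normalized to three housekeeping genes) after 48 h chemical exposure of HepaRG cells; eight concentrations, half-log steps, max 100 uM, 0.5% DMSO vehicle; gain or loss fitted relative to DMSO baseline.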

Read-out in assay [8]: Cytochrome P450 4A22 (Homo sapiens) (UniProt Q5TCH4)
As to the kind of experiment: LTEA_HepaRG_CYP4A22: Life Technologies and Expression Analysis (LTEA) Assay for Cytochrome P450 4A22 (CYP4A22) using HepaRG (AID 2283495). The procedure, abridged: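 Readout is CYP4A22 transcript induction or loss, quantified by qRT-PCR and normalized to ACTB, GAPDH and POLR2A. Human HepaRG cells receive test chemicals for 48 h at eight half-log concentrations from 100 uM in 0.5% DMSO.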

Read-out in assay [9]: Cytochrome P450 7A1 (Homo sapiens) (UniProt P22680)
Briefly: LTEA_HepaRG_CYP7A1: Life Technologies and Expression Analysis (LTEA) Assay for Cytochrome P450 7A1 (CYP7A1) using HepaRG (AID 2283496). Put shortly:
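HepaRG, 48 h exposure, 8-pt half-log series from 100 uM, 0.5% DMSO vehicle, duplicates. Readout: TaqMan qRT-PCR mRNA vs three housekeeping genes; bidirectional curve fit against DMSO baseline.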

Read-out in assay [10]: Glutathione S-Transferase (GSTA2), GSTA2 (gene 2939)
As to the kind of experiment: LTEA_HepaRG_GSTA2: Life Technologies and Expression Analysis (LTEA) Assay for Glutathione S-Transferase (GSTA2) using HepaRG (AID 2283497). The procedure, abridged:
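qRT-PCR readout of GSTA2 transcript, normalized to three housekeeping genes, fitted bidirectionally against 0.5% DMSO baseline. Differentiated HepaRG cells received compound for 48 h at 8 concentrations (top 100 uM, half-log steps).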

Read-out in assay [11]: Glutamate-cysteine ligase catalytic (GCLC), GCLC (gene 2729)
As to the kind of experiment: LTEA_HepaRG_GCLC: Life Technologies and Expression Analysis (LTEA) Assay for Glutamate-cysteine ligase catalytic (GCLC) using HepaRG (AID 2283498). The procedure, abridged: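 HepaRG, 48 h exposure, 8-pt half-log series from 100 uM, 0.5% DMSO vehicle; TaqMan qRT-PCR for GCLC mRNA, housekeeping-normalized; bidirectional curve fit vs DMSO baseline.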

Read-out in assay [12]: growth arrest and DNA damage 45 (GADD45G), GADD45G (gene 10912)
Briefly: LTEA_HepaRG_GADD45G: Life Technologies and Expression Analysis (LTEA) Assay for growth arrest and DNA damage 45 (GADD45G) using HepaRG (AID 2283499). The procedure, abridged:
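Gain or loss of GADD45G mRNA, quantified by TaqMan qRT-PCR against three housekeeping genes, is fitted in both directions relative to 0.5% DMSO. Human HepaRG cultures receive test chemical for 48 h at up to 100 uM.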

Read-out in assay [13]: Glutamate-cysteine ligase regulatory (GCLM), GCLM (gene 2730)
Briefly: LTEA_HepaRG_GCLM: Life Technologies and Expression Analysis (LTEA) Assay for Glutamate-cysteine ligase regulatory (GCLM) using HepaRG (AID 2283500). Put shortly:
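Endpoint is GCLM transcript level by qRT-PCR, normalized to three housekeeping genes, after 48 h chemical exposure of human HepaRG cells (0.5% DMSO vehicle, top 100 uM, half-log dilutions). Fitting was bidirectional relative to DMSO.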

Read-out in assay [14]: Glutathione S-transferase M3 (GSTM3), GSTM3 (gene 2947)
Briefly: LTEA_HepaRG_GSTM3: Life Technologies and Expression Analysis (LTEA) Assay for Glutathione S-transferase M3 (GSTM3) using HepaRG (AID 2283501). The procedure, abridged: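 HepaRG, plated 48 h, then serum-free induction medium; test chemical 48 h, duplicate; 100 uM top, half-log x8, 0.5% DMSO. Read-out: GSTM3 mRNA (TaqMan qRT-PCR, Fluidigm array). Bidirectional fit vs DMSO.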

Read-out in assay [15]: Ezrin (EZR), EZR (gene 7430)
As to the kind of experiment: LTEA_HepaRG_EZR: Life Technologies and Expression Analysis (LTEA) Assay for Ezrin (EZR) using HepaRG (AID 2283491). Put shortly:
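EZR transcript levels came from Fluidigm qRT-PCR and were normalized to three housekeeping genes after 48 h chemical exposure of HepaRG cells. Dosing used an 8-point half-log series with a 100 uM top concentration in 0.5% DMSO, tested in duplicate; both directions were fitted versus vehicle.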

Calls of active or inactive are those of the source. Rule for the calls: active = hit-call score of the fitted dose curve at least 0.9, where 1 is the maximum; inactive = score below 0.9.

Sequence of Cytochrome P450 2C19 (Homo sapiens) (P33261 whole entry, looked up): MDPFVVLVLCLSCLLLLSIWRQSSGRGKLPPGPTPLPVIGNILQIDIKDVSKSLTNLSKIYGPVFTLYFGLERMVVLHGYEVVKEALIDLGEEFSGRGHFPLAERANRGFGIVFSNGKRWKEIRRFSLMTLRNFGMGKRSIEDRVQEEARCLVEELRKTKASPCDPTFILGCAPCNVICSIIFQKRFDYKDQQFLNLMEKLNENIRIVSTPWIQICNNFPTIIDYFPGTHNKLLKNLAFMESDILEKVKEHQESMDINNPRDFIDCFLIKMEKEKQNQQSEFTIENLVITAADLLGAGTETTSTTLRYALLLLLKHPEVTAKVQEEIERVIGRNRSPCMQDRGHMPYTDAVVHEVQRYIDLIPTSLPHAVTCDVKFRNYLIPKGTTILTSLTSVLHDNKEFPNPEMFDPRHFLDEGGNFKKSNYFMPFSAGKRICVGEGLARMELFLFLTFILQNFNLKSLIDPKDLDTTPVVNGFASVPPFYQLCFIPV
Sequence of Cytochrome P450 3A7 (Homo sapiens) (P24462 whole entry, looked up): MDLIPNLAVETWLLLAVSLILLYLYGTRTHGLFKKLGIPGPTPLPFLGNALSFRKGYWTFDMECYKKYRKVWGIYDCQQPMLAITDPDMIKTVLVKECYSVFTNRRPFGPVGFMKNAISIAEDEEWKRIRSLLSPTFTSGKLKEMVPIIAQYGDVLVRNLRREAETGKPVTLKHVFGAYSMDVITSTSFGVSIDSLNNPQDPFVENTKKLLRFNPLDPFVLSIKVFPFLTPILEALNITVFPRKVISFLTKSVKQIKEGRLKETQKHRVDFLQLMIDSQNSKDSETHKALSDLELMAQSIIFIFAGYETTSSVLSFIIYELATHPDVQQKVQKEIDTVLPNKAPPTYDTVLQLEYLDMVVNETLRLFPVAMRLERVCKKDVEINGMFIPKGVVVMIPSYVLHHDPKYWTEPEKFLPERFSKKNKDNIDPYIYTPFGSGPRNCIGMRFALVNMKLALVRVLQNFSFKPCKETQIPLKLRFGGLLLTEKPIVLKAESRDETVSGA
Sequence of Cytochrome P450 3A4 (Homo sapiens) (P08684 whole entry, looked up): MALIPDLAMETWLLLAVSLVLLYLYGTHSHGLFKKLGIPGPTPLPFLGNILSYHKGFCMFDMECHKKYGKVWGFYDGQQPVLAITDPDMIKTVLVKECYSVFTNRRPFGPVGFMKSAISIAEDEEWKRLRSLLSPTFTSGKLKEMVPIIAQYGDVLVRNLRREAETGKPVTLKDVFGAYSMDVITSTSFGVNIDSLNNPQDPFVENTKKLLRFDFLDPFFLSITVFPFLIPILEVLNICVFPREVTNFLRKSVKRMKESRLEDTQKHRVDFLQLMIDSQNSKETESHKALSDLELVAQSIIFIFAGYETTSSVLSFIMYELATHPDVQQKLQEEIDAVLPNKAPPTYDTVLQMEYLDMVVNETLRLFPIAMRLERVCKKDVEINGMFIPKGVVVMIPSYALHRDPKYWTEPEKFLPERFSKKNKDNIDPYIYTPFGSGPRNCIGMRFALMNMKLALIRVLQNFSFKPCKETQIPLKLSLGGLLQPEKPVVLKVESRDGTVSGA

The term AC50 denotes the concentration giving half of the maximal activity seen. As for `CCOP(=S)(OCC)OC(Cl)C(Cl)(Cl)Cl` (configuration not stated), the result (in assay [1]; with CYP2C8 (gene 1558); in the assay with CYP2C9 (gene 1559); with CYP2E1 (gene 1571); with CYP4A11 (gene 1579); in assay [3]) was inactive. Also, the molecule was called inactive (in [4]; in assay [5]; in assay [6]; with CYP3A5 (gene 1577); in assay [7]; in assay [8]). For the same molecule, the molecule was called inactive in [9], in assay [10], in assay [11], in assay [12], in [13] and in [14]. Moreover, the AC50 in [2] was 50 µM (active).
Regarding `COP(=O)(NC(C)=O)SC` (configuration not stated), the molecule was classed as inactive (in assay [1]; in the assay with CYP2C8 (gene 1558); with CYP2C9 (gene 1559); with CYP2E1 (gene 1571); with CYP4A11 (gene 1579); in assay [2]). Further, the call (in [3]; in assay [4]; in assay [5]; in assay [15]; in assay [6]; with CYP3A5 (gene 1577)) was inactive. The call in [7], in assay [8], in [9], in assay [10], in assay [11] and in assay [12] was inactive. Besides, the call in [13] and in [14] was inactive.
Regarding `COc1cc(OC)nc(Sc2cccc(Cl)c2C(=O)O)n1`, the molecule was classed as inactive (in [1]; in the assay with CYP2C8 (gene 1558); with CYP4A11 (gene 1579); in assay [3]; in assay [4]; in [5]). The call (in [6]; with CYP3A5 (gene 1577); in assay [7]; in assay [8]; in assay [9]; in [10]) was inactive. Further, the outcome in [11], in assay [12] and in assay [13] was inactive. In addition, the AC50 with CYP2E1 (gene 1571) was 29.7 µM (active); in [2], 50 µM (active).
Consider `O=c1ccc(=O)[nH][nH]1`, for which the outcome (in assay [1]; with CYP2C8 (gene 1558); in the assay with CYP2C9 (gene 1559); with CYP4A11 (gene 1579); in assay [2]; in [3]) was inactive. The molecule was classed as inactive (in assay [4]; in assay [5]; in assay [6]; with CYP3A5 (gene 1577); in assay [7]; in assay [8]). The molecule was classed as inactive in assay [9], in assay [11], in assay [12], in assay [13] and in assay [14]. Besides, the AC50 with CYP2E1 (gene 1571) was 16 µM (active).
Turning to `CCc1cccc(CC)c1N(COC)C(=O)CCl`, the result (in assay [1]; in the assay with CYP2C8 (gene 1558); with CYP2E1 (gene 1571); with CYP4A11 (gene 1579); in [2]; in [3]) was inactive. Further, the molecule was called inactive (in [4]; in assay [5]; in assay [6]; in the assay with CYP3A5 (gene 1577); in assay [7]; in [8]). Also, the molecule was called inactive in assay [9], in [10], in assay [11], in assay [12], in [13] and in [14].
For `CC1=NNC(=O)N(/N=C/c2cccnc2)C1`, the result (in assay [1]; with CYP2C8 (gene 1558); with CYP2C9 (gene 1559); with CYP2E1 (gene 1571); with CYP4A11 (gene 1579); in assay [2]) was inactive. Further, the molecule was classed as inactive (in assay [3]; in assay [4]; in assay [5]; in assay [6]; with CYP3A5 (gene 1577); in assay [7]). Besides, the molecule was called inactive in assay [8], in assay [9], in assay [10], in assay [11], in assay [12] and in assay [13]. Moreover, in [14], the outcome was inactive.
Take `CC(C)N(C(=O)SCC(Cl)=C(Cl)Cl)C(C)C`: the molecule was classed as inactive (in [1]; with CYP2C8 (gene 1558); with CYP4A11 (gene 1579); in assay [2]; in [3]; in [4]). The call (in assay [5]; in assay [6]; with CYP3A5 (gene 1577); in assay [7]; in assay [8]; in assay [9]) was inactive. For the same molecule, the outcome in assay [11], in [12], in [13] and in assay [14] was inactive.

Source of the values: PubChem BioAssay (EPA / NIEHS).
